High-throughput results as filed in PubChem BioAssay.
Cycloheximide cs: Cycloheximide Counterscreen for Small Molecule Inhibitors of Shiga Toxin. AID 2314, 2010. max response, %. 300,000 compounds, 12% hits. cell reporter, cycloheximide protein synthesis inhibition counterscreen; in the data active means max response mostly above about 13%, no sharp cut-off; inactive means mostly below about 14%; further: read at 38.3 µM for the half of the compounds with a filed dose; 0% is about no effect
MARV entry inh: qHTS for inhibitors of binding or entry into cells for Marburg Virus | Marburg virus pseudotyped entry inhibition, cell reporter | Potency, µM (highest dose often 37.8 µM), for the others: top-dose activity change, negative = inhibition, actives largely listed as inhibitors | 300,000 compounds, 1.8% hits; calls by dose curve; tested in HEK293 cells; further: potency means the concentration at half of the fitted maximal effect; on the % scale 0 is the no-effect control and ±100 the full control effect
Shiga inhibitor: A qHTS for Small Molecule Inhibitors of Shiga Toxin; inhibition, % at 38.7 µM; AID 2315, 2010; 290,000 compounds, 9.2% hits; Vero cells, Shiga toxin protein synthesis inhibition reporter; in the data active means inhibition mostly above about 28%, no sharp cut-off; inactive means mostly below about 43%; further: 0% is about no effect
LASV entry inh: qHTS for Inhibitors of binding or entry into cells for Lassa Virus | AID 540256, 2011 | Lassa virus pseudotype entry inhibition, cell reporter | 300,000 compounds, 1.2% hits | Potency, µM (top dose mostly 37.9 µM), inactives show at the highest dose activity change, negative = inhibition, usual class: inhibitors; calls by dose curve; tested in HEK293 cells; further: potency means the concentration at half of the fitted maximal effect; on the % scale 0 is the no-effect control and ±100 the full control effect; nearly all actives have a fitted effect of over 50% in size
The depositor's hits bear a star; ? = inconclusive; . = no result shown; + = active, no number; [ ] = dose if it differs, or a comment. Sampled rows, rich in hits. Any-hit rate of the full collection: about 12%.

SMILES	Cycloheximide cs	MARV entry inh	Shiga inhibitor	LASV entry inh
Cc1ccccc1C(=O)Nc1ccc(N2CCOCC2)nc1	29.8*	16.7%	58.2*	?
CCOC(=O)C1NNN2C3CCCCC3C(N3CCN(C4CCCCC4)CC3)NC12 (centres undefined)	.	4.8%[46.1 µM]	.	.
COc1cccc(NC(=O)CCCN2C(=O)C3CC=CCC3C2=O)c1 (centres undefined)	9.0	-0.2%[46.1 µM]	9.6	-28.8%[46.1 µM]
Cc1nn2c(N3CCN(C4CCCC4)CC3)cc(C(C)(C)C)nc2c1-c1ccccc1	-6.1	7.7%	-5.9	-2.4%
Cc1cccc(Oc2coc3cc(O)ccc3c2=O)c1	31.2*	.	48.9*	.
Cc1ccc2c(c1)-c1cc(C)nn1C(c1cc(Br)ccc1O)N2 (centres undefined)	.	34.5%[46.1 µM]	.	0.0%[46.1 µM]
Cc1ccc2[nH]c3ccccc3c(=O)c2c1	28.0*	1.5%	48.5*	18.0%
Cc1ccc(C)c(CNC(=O)c2ccc3c(c2)nc2n3CCCCC2)c1	.	.	.	7.94µM*
CCc1cccc(NC(=O)c2oc3ccc4c(c3c2C)C(=O)CC(C)(C)O4)c1	.	.	.	-0.9%[46.1 µM]
CC1CCCCN1C(=O)COC(=O)c1n[nH]c2ccccc12 (centres undefined)	58.0*	7.9%	57.1	?
Cc1cc(C)cc(N(CC(=O)NCc2ccc3c(c2)OCO3)C(=O)CCC(=O)Nc2ccccn2)c1	-3.4	?	13.7	10µM*
Cc1noc(C)c1CSc1nc2ccccc2s1	17.8	-9.2%	39.3	?
O=C1NC(=O)/C(=C\c2ccccc2OCc2ccc([N+](=O)[O-])cc2)N1	-5.2	?	-11.8	0.0%
Cc1ccc(C(=O)N(C)CCOc2ccccc2)cc1S(=O)(=O)N1CCOCC1	.	22.8%	.	-1.2%
COc1ccc(NC(=O)COCc2cc(-c3ccc4c(c3)OCO4)on2)cc1	.	.	.	7.0%[46.1 µM]
O=C(NCCc1ccc(F)cc1)Nc1ccc2c(c1)OCO2	48.0*	26.0%	58.0*	7.7%
C=CCn1c(O)c(N=NC(=O)CNC(=O)Cc2ccccc2)c2ccccc21	4.4	0.7%[46.1 µM]	-10.1	-21.3%[46.1 µM]
CC(=O)C1CCC2C3CCC4CC(=O)CCC4(C)C3C=CC12C (centres undefined)	.	-24.0%[46.1 µM]	.	-1.4%[46.1 µM]
Cc1cc(C)c(S(=O)(=O)N2CCCCC2)c(C)c1N(C)S(=O)(=O)c1ccc(Cl)cc1	-0.4	?	-1.4	?
CC(=O)c1ccc(S(=O)(=O)NCCC(=O)OCC(=O)N(Cc2ccccc2)C(C)(C)C)cc1	.	?	.	-18.0%
CCCN1C/C(=C/c2cccc([N+](=O)[O-])c2)C(=O)/C(=C/c2cccc([N+](=O)[O-])c2)C1	19.3	?	-7.0	2µM*
Cc1ccc2[nH]c(=O)c3cc(C(=O)N(C)Cc4ccco4)sc3c2c1	23.3*	.	48.0	.
Cc1nn(Cc2ccccc2)c(C)c1C(=O)OCC(=O)c1cc(C)n(C2CC2)c1C	4.0	-28.5%	10.8	14.6µM*
Nc1cc(N)nc(SCc2cccnc2)n1	7.1	0.8%	34.2	15.4%
O=C(c1cc(COc2ccc(F)cc2Cl)on1)N1CCN(c2cnccn2)CC1	0.9	-16.1%	1.4	0.3%
SMILES	Cycloheximide cs	MARV entry inh	Shiga inhibitor	LASV entry inh
CC(C)=CCC[C@](C)(O)C1CC[C@]2(C)[C@@H]1CC[C@@H]1[C@@]3(C)CCC(=O)C(C)(C)[C@@H]3CC[C@]12C (some centres undefined)	-6.2	.	-4.1	.
Cc1nc(NC(=O)c2ccco2)sc1C(=O)O	-6.6	-10.5%[46.1 µM]	13.2	-28.5%
CCCNC(=O)c1cc(Cl)c(NC(=O)C2=C(C)OCCS2)cc1OC	21.1	.	26.9	.
Cc1ccc(NC(=O)c2oc3ccccc3c2NC(=O)c2cc3ccccc3o2)cc1	.	?	.	-2.1%[46.1 µM]
NNC(=O)c1ccc(CSc2cccc3cccnc23)cc1	23.1*	2.1%[46.1 µM]	20.2	19.2%
COc1ccc(F)cc1S(=O)(=O)Nc1cccc(C(=O)O)c1	-2.3	?	-2.7	-6.2%
CC1CCCN(CCCNC(=O)c2cc3c(Cl)nc4ccccc4c3s2)C1 (centres undefined)	8.9	2.82µM*	0.8	?
O=C(CSc1ccc(-c2ccccc2)nn1)N1CCCCC1	30.9*	-4.2%[46.1 µM]	71.6*	.
c1ccc2sc(NN=C3CCCCCC3)nc2c1	32.6*	?	68.5	?
COc1ccc(NC(=O)c2cccnc2)cc1	8.1	?	11.3	25.7%[46.1 µM]
O=C(/C=C/c1c(F)cccc1Cl)Nc1ncccn1	56.8*	-4.2%	61.1*	16.0%
Cc1c(-c2ccc(Br)cc2)c(=O)oc2ccc(OC(=O)N3CCOCC3)cc12	.	.	.	-48.2%[46.1 µM]
O=C(/C=C/c1ccc(Cl)cc1)NCc1ccco1	24.6*	?	94.1*	6.51µM*
O=C(CSc1nccn1-c1ccccc1)Nc1ccc2c(c1)OCO2	70.1*	0.0%[46.1 µM]	67.6*	?
C=CCOc1cccc(CNc2cccc(C(=O)O)c2)c1	29.4*	.	103.7*	.
Cc1ccc(NC(=O)C2CCCN2S(=O)(=O)c2ccc3c(c2)CCCC(=O)N3)cc1C (centres undefined)	.	.	.	-1.0%[46.1 µM]
O=C(O)/C(=C\c1ccc(Br)cc1)NC(=O)c1cccs1	-2.8	13.0%[46.1 µM]	12.4	-10.3%[46.1 µM]
Clc1ccc(-c2nnc(N3CCOCC3)o2)cc1	30.9*	?	90.3*	25.3%[46.1 µM]
COc1ccccc1C1=NOC(C)(c2sc(-c3ccc(Cl)cc3)nc2C)C1 (centres undefined)	20.4*	.	31.1*	.
O=C(Nc1ccc(Cl)c(Cl)c1)Nc1nnc(CC2=CCCCC2)s1	-6.8	.	2.0	.
CC(=O)c1c(CC(=O)O)[nH]n(-c2nc3ccccc3s2)c1=O	21.1	8.8%	24.3	11.4%
COC(=O)c1c(N)sc(C(=O)NCCc2ccccc2)c1C	1.4	5.01µM*	-5.5	?
O=C(CSc1ncn(-c2ccccc2)n1)N1CCc2ccccc21	-1.6	-2.1%	-7.2	-4.8%
CN(C)c1ccc(NC(=O)c2sc(SCC(=O)Nc3ccc(Br)cc3)nc2N)cc1	-2.7	-7.6%[46.1 µM]	23.8	19.2%
CC(=O)c1ccc(Nc2nc(N3CCOCC3)nc(N3CCOCC3)n2)cc1	17.2*	.	31.4	.
SMILES	Cycloheximide cs	MARV entry inh	Shiga inhibitor	LASV entry inh
O=C1OC(Cc2ccccn2)C(=O)C1=C1SCCS1 (centres undefined)	29.5*	26.4%	+	5.4%
COc1cc([N+](=O)[O-])ccc1NC(=O)NCc1ccccn1	12.3*	.	3.7	.
Cn1cccc1/C=N/N1CCN(c2ccccc2)CC1	40.8*	-0.4%[46.1 µM]	130.3*	12.7%
CS(=O)(=O)Nc1ccc(C2=NN(S(C)(=O)=O)C(c3ccc4nccnc4c3)C2)cc1 (centres undefined)	14.9*	1.0%[46.1 µM]	26.0	10.2%[46.1 µM]
COc1ccc(C(=O)Nc2ccc3nc4c(c(Nc5ccc(OC)c(OC)c5)c3c2)CCCC4)c(OC)c1	.	?	.	-10.8%[46.1 µM]
O=C(NCc1cccnc1)c1ccc(COc2ccccc2Cl)o1	-4.7	.	-14.7	.
CC(NC(=O)COC(=O)c1c[nH]c2ccccc12)c1ccccc1 (centres undefined)	.	12.9%	.	8.91µM*
